Bioassay records: PubChem, National Center for Advancing Translational Sciences (NCATS)
In the library only some 3% were active in any assay of this set; here they are far more common.
IP6K1 inhibitor: blocks human inositol hexakisphosphate kinase 1; Q92551; IP6K1 kinase, ADP-Glo luminescence, 2 h; stronger effect = lower value; activity change, % (series mostly up to about 58 µM); hit rate 0.81% among 140,000; AID 1645851; in the data active = activity change below about -25%; note: % is set by controls: 0 for no effect and ±100 for the full control effect
Target sequence (Q92551 whole entry, looked up): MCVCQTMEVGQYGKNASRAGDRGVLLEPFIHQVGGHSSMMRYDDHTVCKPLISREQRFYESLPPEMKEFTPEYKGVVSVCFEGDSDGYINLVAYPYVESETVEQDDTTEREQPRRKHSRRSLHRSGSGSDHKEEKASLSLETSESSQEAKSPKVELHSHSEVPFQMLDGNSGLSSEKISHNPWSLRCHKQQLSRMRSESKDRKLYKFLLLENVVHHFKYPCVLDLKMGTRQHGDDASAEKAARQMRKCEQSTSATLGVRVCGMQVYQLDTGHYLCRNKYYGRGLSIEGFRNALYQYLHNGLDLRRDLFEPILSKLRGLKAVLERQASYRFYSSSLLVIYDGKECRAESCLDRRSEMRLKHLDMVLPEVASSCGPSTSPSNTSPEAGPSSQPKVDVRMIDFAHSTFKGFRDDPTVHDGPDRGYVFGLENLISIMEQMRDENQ
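ADP-Glo luminescence measures ADP made by human IP6K1 during a 2 h RT reaction with ATP/IP6 (mix at 1.3 mM/130 uM); top library doses 57.5 and 19.1 uM final.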
KDM5B inh: inhibitors of human KDM5B histone demethylase. Q9UGL1. KDM5B demethylase, FDH-coupled NADH fluorescence (FDH is formaldehyde dehydrogenase). Potency, µM (titrated, usually from 57.7 µM), actives largely listed as inhibitors. hit rate 2.6% among 220,000; note: potency is the fitted concentration of half-maximal effect; 0% is about no effect; nearly all actives have a fitted effect of over 70% in size
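Here, H3K4me3 peptide (12.5 µM in substrate mix) is demethylated by KDM5BΔAP, 200 nM final, after 10 min compound exposure. Formaldehyde product is coupled through FDH (0.25 U/mL in mix) to NADH fluorescence; 30-min ΔRFU feeds dose-response curves.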
SNCA expr inhib: SNCA gene expression inhibition; HEK-293 SNCA-luciferase knock-in, luminescence, 24 h; Potency, µM (series often up to 57.2 µM), for the others: at the highest dose activity change, negative = inhibition, usual class: inhibitors; hit rate 0.17% among 140,000; AID 1671194;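 note: potency is the fitted concentration of half-maximal effect; plate controls were DMSO cells for no effect and cell-free wells for full effect; nearly all actives have a fitted effect of over 45% in size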
SNCA viab count: cell viability loss counter-screen. hit rate 0.12% among 150,000. HEK-293-SNCA-luc viability, GF-AFC fluorescence, 24 h. Potency, µM (doses to about 57.1 µM), for inactives: at the top dose activity change, negative = cytotoxicity, usual class: cytotoxic;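 note: potency is the fitted concentration of half-maximal effect; 0% = DMSO-treated cells and -100% = medium-only wells without cells; nearly all actives have a fitted effect of over 30% in size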
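Cytotoxicity counterscreen: after 24 h compound treatment of genome-edited SNCA-luciferase HEK-293 cells, live-cell protease substrate GF-AFC read by fluorescence after 30 min; activity scaled between DMSO (0%) and medium-only (-100%), curves Hill-fitted.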
Active calls of the source: *; i = inactive; ? = inconclusive; nt = no result shown; ! = a repeat was not active; [ ] = remark or other dose. Unless noted, calls come from the whole dose curve; as a rule, active = well fitted curve in the direction sought with a large enough effect; inconclusive = small, poorly fitted or top-dose-only effect, or another doubt; inactive = no such curve, though single readings can be large; an effect the other way counts as inactive or inconclusive.

SMILES	IP6K1 inhibitor	KDM5B inh	SNCA expr inhib	SNCA viab count
O=C(C1CCC1)N1CCCC(Cc2nc(C3CCOCC3)no2)C1 (stereo unspecified)	13.0	35.5µM*	-5.3%	8.6%
O=C(O)CCC(=O)N[C@H]1CCN2C(=O)c3cc(-c4ccccc4)ccc3NC(=O)[C@H]12	-8.0	i	4.1%[87.6 µM]	-0.2%[87.6 µM]
COc1ccc(-c2nnc3ccc(NCCc4ccccc4)nn23)nc1	-19.0	i	16.5%[87.6 µM]	-2.0%[87.6 µM]
Cc1cc(=O)n(CC(=O)NCCCc2ccccc2)c(N2CCc3ccccc3C2)n1	2.2	?	?	-3.0%
Cc1cccc(C(=O)N2CCC(c3nc(C4CCOCC4)no3)C2)c1 (stereo unspecified)	9.5	?	10.1%	-6.1%
O=C(NCc1ccccc1)C1CCCCN1Cc1ccc(-c2ccsc2)cc1 (stereo unspecified)	-2.2	nt	-26.6%	-16.0%
CCCN1CCN(C(=O)Cn2nc(C)c3sc(-c4ccccc4)nc3c2=O)CC1	11.8	31.6µM*	0.5%	-2.4%
CC(=O)N1CCCC(N2C(=O)c3c(c(C)nn3-c3ccccc3)C2C(C)C)C1 (stereo unspecified)	7.7	nt	nt	nt
COc1ccc(-c2cccc(C(=O)N3CCC(Cc4ccccc4)CC3)c2)nn1	16.3	nt	nt	nt
O=C(Nc1ccc(Cl)cc1)NC1CCN(Cc2cccc(-c3cccs3)c2)CC1	3.7	nt	?	-4.4%[12.5 µM]
COc1cccc(-c2ccc(C(=O)NCCNC(=O)C(C)(C)C)cc2)c1	1.4	nt	nt	nt
COc1ccccc1-c1ccc(C(=O)N2CCC(NC(=O)c3ccc(Cl)nc3)CC2)cc1	-11.2	nt	?	-2.7%[12.5 µM]
O=C(Nc1ccccc1Cl)C1CCCN(Cc2cccc(-c3cccs3)c2)C1 (stereo unspecified)	10.5	nt	nt	nt
COc1cc2nc(Nc3ccc(C)c(C)c3)nc(N)c2cc1OC	2.8	?	?	?
COc1ccc([C@H]2CN(C(=O)c3nc(N)nc4c3CCCC4)C[C@@H]2N)cc1	8.7	22.4µM*	?	3.2%
COc1cccc(Nc2ccc3nnc(-c4cc(OC)ccn4)n3n2)c1	-22.8	28.2µM*	22.6%[87.6 µM]	-24.0%[87.6 µM]
COc1ccccc1-c1cc(C(=O)NCc2cccnc2)nn2cccc12	-8.6	i	-2.1%	2.0%
O=C(c1ccsc1)N1CCCC2(C1)Nc1cccnc1NC2=NC1CCCC1 (stereo unspecified)	12.1	8.91µM*	-23.0%	0.6%
COc1ncccc1-c1cnc2[nH]cc(CC(=O)Nc3cccnc3)c2c1	-8.1	?	8.2%[87.6 µM]	?
COCCNc1ncnc2c1CN(C1CCNCC1)C(=O)CN2C	2.7	50.1µM*	-5.5%	8.9%
C=CCOc1c(OC)ccc2c1CN(C1CC1)C(=O)CCN2CC(O)COc1ccc(OC)cc1 (stereo unspecified)	10.2	nt	nt	nt
O=C(Cc1cccc(F)c1)N1CCC2(CC1)CN(c1ncccn1)CC2CO (stereo unspecified)	23.1	22.4µM*	-17.1%	5.5%
CN1CCC2(C1)CN(CC1CCOCC1)c1ccc(C(=O)Nc3ccn(C)n3)cc12 (stereo unspecified)	-10.0	?	28.0%[87.6 µM]	0.0%[87.6 µM]
COc1ccccc1-c1cnc(Nc2cccnc2)c2c1CCO2	11.0	i	15.1%[87.6 µM]	-16.5%[87.6 µM]
O=C1Nc2ccc(-c3ccco3)cc2C(=O)N2CCN(C(=O)c3ccccc3)C[C@H]12	7.5	35.5µM*	-34.6%[87.6 µM]	2.5%[87.6 µM]
SMILES	IP6K1 inhibitor	KDM5B inh	SNCA expr inhib	SNCA viab count
CCc1nc2c(=O)n(CC(=O)NC(C)c3ccccc3)nc(C)c2s1 (stereo unspecified)	17.6	i	-15.7%	2.6%
C=CCOc1cccc(-c2nc(C(=O)NCc3cccc(F)c3)cs2)c1	-12.0	?	-5.4%	4.2%
O=C1c2cnc(-c3ccc(F)cc3F)nc2OCCN1Cc1ccc(F)cc1F	6.0	i	57.9%[87.6 µM]	-7.1%[87.6 µM]
CC(=O)NC1(C)CCN(Cc2ccccc2-c2ccccc2Oc2ccccc2)C1 (stereo unspecified)	-4.4	?	?	?
CCn1c(=O)c2c(cc(C)n2C)n(CC(=O)Nc2c(C)cccc2C)c1=O	35.5	i	?	28.2µM*
COc1cccc(-c2cc(C(=O)NC3CCC3)c3cnn(C)c3n2)c1	6.6	nt	nt	nt
COc1ccccc1-c1cccc(C(=O)N2CCC[C@H]2C(=O)NCc2ccc(C(F)(F)F)cc2)c1	-9.0	nt	4.2%	-25.4%[12.5 µM]
Oc1ccc(-c2nc(C3CC3)nc3c2CCN(Cc2cccc4ccccc24)CC3)cc1	3.3	i	-1.2%	0.5%
Cn1c(N2CCN(C(=O)C[C@H]3NC(=O)c4ccccc4NC3=O)CC2)nc2ccccc21	1.2	i	-10.8%	5.8%
CCc1nn(-c2ccc(OC)cc2)c(Oc2ccccc2F)c1CCC(=O)NC(C)C	-6.2	i	-17.5%	-17.7%
CC(O)c1cc2n(n1)CCCN(C(=O)CCc1cn3ccccc3n1)C2 (stereo unspecified)	21.8	25.1µM*	-12.5%	1.0%
Cc1nc(CN2CC3(CCN(C)C3)c3cc(C(=O)Nc4ccc(F)cc4)ccc32)cs1 (stereo unspecified)	-13.2	25.1µM*	47.8%[87.6 µM]	0.7%[87.6 µM]
Cc1ccc(-c2ccc3nnc(CNC(=O)C4CC4)n3n2)cc1	-1.7	14.1µM*	2.4%	-4.5%
O=C(CCc1ccccc1)N(Cc1cccnc1)c1nc2ccc(F)cc2s1	-14.6	i	7.7%	-2.7%
CC(C)(C)c1nc(C(=O)NCc2cccnc2)n2ccncc12	-7.0	100µM*	2.5%	-1.1%
COc1ccc(-c2ccc3ncn(-c4ccc(F)cc4F)c(=O)c3n2)cc1OC	-3.6	39.8µM*	-13.5%[87.6 µM]	-12.9%[87.6 µM]
Nc1nc(F)nc2c1ncn2[C@@H]1O[C@H](CO)[C@@H](O)[C@@H]1O	9.7	nt	8.57µM*!	?
CN1CC(=O)N(C2CCCC2)Cc2c(NCc3cccc(C(F)(F)F)c3)ncnc21	-1.1	nt	-12.8%	-14.2%
COc1ccc(NC(=O)O[C@@H]2CO[C@H]3[C@@H]2OC[C@@H]3Nc2nccc(-c3cccs3)n2)cc1	-13.0	i	35.0%	-0.8%
CC1(CCCCc2ccccc2)COc2ccc(C(=O)NCCN3CCOCC3)cc2N1 (stereo unspecified)	-7.9	35.5µM*	?	3.7%[87.6 µM]
COc1ncccc1-c1cnc2[nH]cc(CC(=O)NC3CCOCC3)c2c1	3.3	?	7.8%[87.6 µM]	2.6%[87.6 µM]
COc1cccc(-c2cc3c(=O)n(CCNC(=O)c4ccc(C)cc4)ccn3n2)c1	-13.3	17.8µM*	3.3%	-6.1%
CN1CCC2(C1)CN(CC1CCOCC1)c1ccc(C(=O)Nc3ccccc3)cc12 (stereo unspecified)	-1.7	?	?	-7.3%[87.6 µM]
Cc1ccc(C(=O)N[C@@H]2CN(c3ncccn3)C[C@H]2CO)nc1	6.6	20µM*	5.2%	-2.0%
CCC(Sc1nc2nccnc2c(=O)n1Cc1ccccc1Cl)C(=O)NC1CCCCC1 (stereo unspecified)	28.9	i	3.55µM*	?
Cn1cc(CN2CCN(c3cnccn3)CC2)c(-c2ccc(C3CCCCC3)cc2)n1	-1.0	28.2µM*	41.6%	0.7%
CC1C=CC(C)N1c1ncnc2c1CN(C1CCNC1)C(=O)CN2C (stereo unspecified)	-0.8	89.1µM*	?	-4.9%
COc1cc(-c2ccnc3nc(Cc4ccc(F)cc4)nn23)cc(OC)c1OC	3.1	?	?	?
